Reference: ChEMBL document CHEMBL1961873, “Compounds: GSK PKIS; Assays: Nanosyn kinase panel” (2012)

Legend:
[1] = target: T1, Tyrosine-protein kinase ITK/TSK (Homo sapiens) (UniProt Q08881); conditions: at 1 µM;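 also: values are mean percent inhibition of ITK from the GSK PKIS screen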
T1 sequence (whole entry): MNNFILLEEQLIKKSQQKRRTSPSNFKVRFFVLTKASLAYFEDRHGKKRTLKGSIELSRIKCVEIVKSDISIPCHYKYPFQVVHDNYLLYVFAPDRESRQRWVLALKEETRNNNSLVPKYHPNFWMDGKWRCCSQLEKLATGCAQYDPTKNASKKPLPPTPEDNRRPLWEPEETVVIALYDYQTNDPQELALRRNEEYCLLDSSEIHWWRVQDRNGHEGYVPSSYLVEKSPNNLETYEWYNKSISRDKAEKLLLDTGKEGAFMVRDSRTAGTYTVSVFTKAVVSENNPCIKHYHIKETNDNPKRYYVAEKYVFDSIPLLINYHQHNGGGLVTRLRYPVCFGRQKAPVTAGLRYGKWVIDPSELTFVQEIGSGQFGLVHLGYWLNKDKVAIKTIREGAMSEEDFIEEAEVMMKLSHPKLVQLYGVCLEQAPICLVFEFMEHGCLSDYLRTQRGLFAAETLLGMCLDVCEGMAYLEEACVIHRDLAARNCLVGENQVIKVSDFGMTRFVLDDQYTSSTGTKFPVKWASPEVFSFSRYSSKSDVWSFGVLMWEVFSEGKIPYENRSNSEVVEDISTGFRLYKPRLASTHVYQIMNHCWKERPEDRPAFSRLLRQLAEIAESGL

[2] = target: Tyrosine-protein kinase JAK1 (Homo sapiens) (UniProt P23458); conditions: at 0.1 µM
[3] = target: Tyrosine-protein kinase JAK1 (Homo sapiens) (UniProt P23458); conditions: at 1 µM
[4] = target: Tyrosine-protein kinase JAK2 (Homo sapiens) (UniProt O60674); conditions: at 0.1 µM
[5] = target: Tyrosine-protein kinase JAK2 (Homo sapiens) (UniProt O60674); conditions: at 1 µM
[6] = target: T2, Tyrosine-protein kinase JAK3 (Homo sapiens) (UniProt P52333); conditions: at 0.1 µM
T2 sequence (whole entry): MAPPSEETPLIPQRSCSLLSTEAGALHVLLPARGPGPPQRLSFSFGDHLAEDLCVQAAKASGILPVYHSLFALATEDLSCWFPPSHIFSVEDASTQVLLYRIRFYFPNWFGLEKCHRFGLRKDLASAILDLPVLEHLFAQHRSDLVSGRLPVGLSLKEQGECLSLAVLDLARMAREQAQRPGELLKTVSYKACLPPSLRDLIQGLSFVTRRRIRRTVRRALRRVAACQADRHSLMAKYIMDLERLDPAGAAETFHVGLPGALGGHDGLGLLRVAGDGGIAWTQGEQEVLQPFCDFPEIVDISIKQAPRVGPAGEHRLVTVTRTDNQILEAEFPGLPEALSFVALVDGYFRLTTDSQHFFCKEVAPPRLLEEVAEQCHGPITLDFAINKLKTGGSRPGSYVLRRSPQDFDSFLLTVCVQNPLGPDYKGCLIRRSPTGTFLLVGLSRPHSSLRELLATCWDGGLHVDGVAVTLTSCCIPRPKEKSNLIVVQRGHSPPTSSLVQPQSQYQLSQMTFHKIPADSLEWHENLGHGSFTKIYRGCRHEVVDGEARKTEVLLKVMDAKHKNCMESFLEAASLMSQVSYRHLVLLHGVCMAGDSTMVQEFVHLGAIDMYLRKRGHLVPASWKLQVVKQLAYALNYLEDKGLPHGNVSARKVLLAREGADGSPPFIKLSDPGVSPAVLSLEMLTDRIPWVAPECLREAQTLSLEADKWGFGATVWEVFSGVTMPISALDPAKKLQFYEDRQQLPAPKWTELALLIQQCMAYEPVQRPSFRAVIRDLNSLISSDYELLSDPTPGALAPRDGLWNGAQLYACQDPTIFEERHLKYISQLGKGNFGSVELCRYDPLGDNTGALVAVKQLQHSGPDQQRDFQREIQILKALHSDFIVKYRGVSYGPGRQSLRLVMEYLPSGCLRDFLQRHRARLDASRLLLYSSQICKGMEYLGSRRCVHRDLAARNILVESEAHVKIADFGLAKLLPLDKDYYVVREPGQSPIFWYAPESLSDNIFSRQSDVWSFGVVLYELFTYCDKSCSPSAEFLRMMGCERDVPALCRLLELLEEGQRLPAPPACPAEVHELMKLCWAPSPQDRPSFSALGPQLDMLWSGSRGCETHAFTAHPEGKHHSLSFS

[7] = target: T2, Tyrosine-protein kinase JAK3 (Homo sapiens); conditions: at 1 µM
[8] = target: Vascular endothelial growth factor receptor 2 (Homo sapiens) (UniProt P35968); conditions: at 0.1 µM
[9] = target: Vascular endothelial growth factor receptor 2 (Homo sapiens) (UniProt P35968); conditions: at 1 µM
[10] = target: Mast/stem cell growth factor receptor Kit (Homo sapiens) (UniProt P10721); conditions: at 0.1 µM
[11] = target: Mast/stem cell growth factor receptor Kit (Homo sapiens) (UniProt P10721); conditions: at 1 µM
[12] = test system: Mast/stem cell growth factor receptor Kit (Homo sapiens), P10721 [D816V]; conditions: at 0.1 µM
[13] = test system: Mast/stem cell growth factor receptor Kit (Homo sapiens), P10721 [D816V]; conditions: at 1 µM
[14] = test system: Mast/stem cell growth factor receptor Kit (Homo sapiens), P10721 [T670I]; conditions: at 0.1 µM
[15] = test system: Mast/stem cell growth factor receptor Kit (Homo sapiens), P10721 [T670I]; conditions: at 1 µM
[16] = test system: Mast/stem cell growth factor receptor Kit (Homo sapiens), P10721 [V560G]; conditions: at 0.1 µM
[17] = test system: Mast/stem cell growth factor receptor Kit (Homo sapiens), P10721 [V560G]; conditions: at 1 µM
[18] = target: Tyrosine-protein kinase Lck (Homo sapiens) (UniProt P06239); conditions: at 0.1 µM
[19] = target: Tyrosine-protein kinase Lck (Homo sapiens) (UniProt P06239); conditions: at 1 µM
[20] = target: Leukocyte tyrosine kinase receptor (Homo sapiens) (UniProt P29376); conditions: at 0.1 µM
Chain of Leukocyte tyrosine kinase receptor (Homo sapiens) (P29376 whole entry): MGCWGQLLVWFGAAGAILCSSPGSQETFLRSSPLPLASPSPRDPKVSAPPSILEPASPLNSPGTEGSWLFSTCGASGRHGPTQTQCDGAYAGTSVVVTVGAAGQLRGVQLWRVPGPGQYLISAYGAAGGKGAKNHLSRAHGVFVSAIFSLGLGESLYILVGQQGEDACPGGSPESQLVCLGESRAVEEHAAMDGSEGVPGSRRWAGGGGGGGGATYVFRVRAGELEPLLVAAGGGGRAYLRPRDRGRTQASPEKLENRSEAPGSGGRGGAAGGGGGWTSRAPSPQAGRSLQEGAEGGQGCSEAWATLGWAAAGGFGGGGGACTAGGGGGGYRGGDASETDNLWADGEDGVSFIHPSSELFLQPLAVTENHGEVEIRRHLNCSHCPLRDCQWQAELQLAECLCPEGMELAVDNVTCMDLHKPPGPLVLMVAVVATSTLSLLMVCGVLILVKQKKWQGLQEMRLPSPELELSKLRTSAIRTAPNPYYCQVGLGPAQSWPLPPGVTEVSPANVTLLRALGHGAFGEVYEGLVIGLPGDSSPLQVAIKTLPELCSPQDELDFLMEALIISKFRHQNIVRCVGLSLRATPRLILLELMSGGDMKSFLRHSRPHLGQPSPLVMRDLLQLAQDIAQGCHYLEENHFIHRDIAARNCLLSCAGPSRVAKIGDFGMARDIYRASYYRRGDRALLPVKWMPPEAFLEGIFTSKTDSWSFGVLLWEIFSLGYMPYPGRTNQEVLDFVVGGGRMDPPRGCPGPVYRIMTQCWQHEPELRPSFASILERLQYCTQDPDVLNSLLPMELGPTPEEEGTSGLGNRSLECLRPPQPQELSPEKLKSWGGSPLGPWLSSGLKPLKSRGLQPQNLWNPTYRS

Chain of Mast/stem cell growth factor receptor Kit (Homo sapiens) (P10721 whole entry): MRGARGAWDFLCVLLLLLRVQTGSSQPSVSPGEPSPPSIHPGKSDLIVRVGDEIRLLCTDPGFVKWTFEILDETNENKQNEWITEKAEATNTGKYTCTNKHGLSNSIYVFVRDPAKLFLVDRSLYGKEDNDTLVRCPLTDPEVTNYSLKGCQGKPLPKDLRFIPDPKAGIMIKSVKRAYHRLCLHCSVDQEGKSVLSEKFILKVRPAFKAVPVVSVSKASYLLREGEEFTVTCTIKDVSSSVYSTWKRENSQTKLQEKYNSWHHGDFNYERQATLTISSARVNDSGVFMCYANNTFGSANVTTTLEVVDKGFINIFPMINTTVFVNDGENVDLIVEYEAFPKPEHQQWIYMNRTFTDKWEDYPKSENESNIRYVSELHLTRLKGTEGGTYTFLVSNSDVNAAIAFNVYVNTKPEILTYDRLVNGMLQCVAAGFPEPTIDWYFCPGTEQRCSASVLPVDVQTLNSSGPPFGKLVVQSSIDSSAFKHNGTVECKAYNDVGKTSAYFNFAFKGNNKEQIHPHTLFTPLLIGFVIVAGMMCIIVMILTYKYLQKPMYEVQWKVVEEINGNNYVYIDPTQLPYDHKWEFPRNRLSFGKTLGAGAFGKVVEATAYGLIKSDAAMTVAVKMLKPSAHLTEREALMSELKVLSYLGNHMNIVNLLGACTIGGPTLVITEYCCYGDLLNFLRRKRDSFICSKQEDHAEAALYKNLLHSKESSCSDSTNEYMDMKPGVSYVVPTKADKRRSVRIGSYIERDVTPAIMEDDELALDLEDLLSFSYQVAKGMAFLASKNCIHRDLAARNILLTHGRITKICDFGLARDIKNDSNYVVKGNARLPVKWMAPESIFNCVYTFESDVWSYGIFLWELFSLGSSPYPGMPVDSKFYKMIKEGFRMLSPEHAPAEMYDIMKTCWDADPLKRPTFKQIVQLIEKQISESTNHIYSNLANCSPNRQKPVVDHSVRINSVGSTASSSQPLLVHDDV
Chain of Mast/stem cell growth factor receptor Kit (Homo sapiens), P10721 [T670I] (P10721 whole entry T670I): as the sequence (P10721 whole entry) above, with T670I counted along it
Chain of Tyrosine-protein kinase JAK1 (Homo sapiens) (P23458 whole entry): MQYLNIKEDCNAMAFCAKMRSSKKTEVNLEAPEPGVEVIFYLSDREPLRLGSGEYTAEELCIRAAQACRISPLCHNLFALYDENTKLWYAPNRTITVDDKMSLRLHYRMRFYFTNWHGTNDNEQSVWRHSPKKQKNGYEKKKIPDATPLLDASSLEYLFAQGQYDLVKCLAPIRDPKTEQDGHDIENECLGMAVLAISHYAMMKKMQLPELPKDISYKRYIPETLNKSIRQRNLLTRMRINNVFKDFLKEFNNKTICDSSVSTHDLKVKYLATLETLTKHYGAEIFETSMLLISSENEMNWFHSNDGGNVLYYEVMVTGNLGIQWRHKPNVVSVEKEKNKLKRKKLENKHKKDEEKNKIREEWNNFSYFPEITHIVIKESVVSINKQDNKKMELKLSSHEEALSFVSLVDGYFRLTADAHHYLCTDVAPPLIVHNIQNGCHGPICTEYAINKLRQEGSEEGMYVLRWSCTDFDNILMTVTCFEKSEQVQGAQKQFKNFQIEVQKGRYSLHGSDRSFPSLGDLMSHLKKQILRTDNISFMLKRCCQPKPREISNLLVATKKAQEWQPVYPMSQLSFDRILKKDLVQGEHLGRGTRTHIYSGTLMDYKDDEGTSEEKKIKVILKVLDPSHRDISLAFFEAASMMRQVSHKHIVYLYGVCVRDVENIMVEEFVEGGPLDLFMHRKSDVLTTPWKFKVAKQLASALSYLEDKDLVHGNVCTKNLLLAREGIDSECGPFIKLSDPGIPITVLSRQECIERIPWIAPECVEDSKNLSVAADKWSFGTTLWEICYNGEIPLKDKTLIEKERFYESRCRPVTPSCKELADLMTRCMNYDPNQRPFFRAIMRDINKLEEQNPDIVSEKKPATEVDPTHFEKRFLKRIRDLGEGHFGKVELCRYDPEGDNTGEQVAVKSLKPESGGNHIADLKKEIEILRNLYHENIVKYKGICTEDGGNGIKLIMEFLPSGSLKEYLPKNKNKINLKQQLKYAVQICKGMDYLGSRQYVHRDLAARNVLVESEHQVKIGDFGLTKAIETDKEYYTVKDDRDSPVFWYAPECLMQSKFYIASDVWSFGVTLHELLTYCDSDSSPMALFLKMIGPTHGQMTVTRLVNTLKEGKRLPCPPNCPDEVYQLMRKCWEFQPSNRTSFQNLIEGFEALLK
Chain of Vascular endothelial growth factor receptor 2 (Homo sapiens) (P35968 whole entry): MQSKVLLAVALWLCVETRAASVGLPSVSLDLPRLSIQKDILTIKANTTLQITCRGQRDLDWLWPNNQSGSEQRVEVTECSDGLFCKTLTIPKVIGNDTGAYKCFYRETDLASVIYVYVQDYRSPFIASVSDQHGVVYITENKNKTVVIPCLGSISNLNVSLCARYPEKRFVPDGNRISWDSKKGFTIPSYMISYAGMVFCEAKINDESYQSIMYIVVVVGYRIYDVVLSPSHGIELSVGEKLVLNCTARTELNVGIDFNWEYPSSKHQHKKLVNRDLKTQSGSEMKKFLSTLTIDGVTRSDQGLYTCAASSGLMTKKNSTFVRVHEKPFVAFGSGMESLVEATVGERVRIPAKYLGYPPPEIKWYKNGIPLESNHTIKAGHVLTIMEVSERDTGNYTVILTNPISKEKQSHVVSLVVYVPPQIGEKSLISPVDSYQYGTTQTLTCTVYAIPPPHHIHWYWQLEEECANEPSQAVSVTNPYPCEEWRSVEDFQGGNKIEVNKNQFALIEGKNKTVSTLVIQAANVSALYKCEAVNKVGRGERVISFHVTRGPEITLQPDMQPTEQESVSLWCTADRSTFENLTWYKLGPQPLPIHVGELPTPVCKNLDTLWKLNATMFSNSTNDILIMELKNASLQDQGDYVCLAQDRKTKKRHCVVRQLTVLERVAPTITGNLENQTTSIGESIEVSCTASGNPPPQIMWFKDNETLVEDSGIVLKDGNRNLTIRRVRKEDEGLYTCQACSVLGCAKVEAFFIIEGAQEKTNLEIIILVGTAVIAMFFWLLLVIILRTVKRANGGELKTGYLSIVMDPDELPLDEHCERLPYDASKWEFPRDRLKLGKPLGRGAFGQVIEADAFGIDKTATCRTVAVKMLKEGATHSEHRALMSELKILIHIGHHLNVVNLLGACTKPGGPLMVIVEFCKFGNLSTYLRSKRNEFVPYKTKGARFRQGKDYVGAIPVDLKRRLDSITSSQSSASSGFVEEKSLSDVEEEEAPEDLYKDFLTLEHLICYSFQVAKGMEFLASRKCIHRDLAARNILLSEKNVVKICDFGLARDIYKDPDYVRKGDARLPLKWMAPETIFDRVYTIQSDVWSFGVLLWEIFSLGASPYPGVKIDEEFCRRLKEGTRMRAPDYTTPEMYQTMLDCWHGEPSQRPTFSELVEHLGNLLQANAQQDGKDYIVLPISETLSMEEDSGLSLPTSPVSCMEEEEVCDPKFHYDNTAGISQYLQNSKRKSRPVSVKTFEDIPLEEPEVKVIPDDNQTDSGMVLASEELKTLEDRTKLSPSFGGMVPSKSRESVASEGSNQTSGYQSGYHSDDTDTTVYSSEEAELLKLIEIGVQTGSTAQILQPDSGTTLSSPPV
Chain of Mast/stem cell growth factor receptor Kit (Homo sapiens), P10721 [V560G] (P10721 whole entry V560G): as the sequence (P10721 whole entry) above, with V560G counted along it
Chain of Tyrosine-protein kinase Lck (Homo sapiens) (P06239 2-509 limits assumed): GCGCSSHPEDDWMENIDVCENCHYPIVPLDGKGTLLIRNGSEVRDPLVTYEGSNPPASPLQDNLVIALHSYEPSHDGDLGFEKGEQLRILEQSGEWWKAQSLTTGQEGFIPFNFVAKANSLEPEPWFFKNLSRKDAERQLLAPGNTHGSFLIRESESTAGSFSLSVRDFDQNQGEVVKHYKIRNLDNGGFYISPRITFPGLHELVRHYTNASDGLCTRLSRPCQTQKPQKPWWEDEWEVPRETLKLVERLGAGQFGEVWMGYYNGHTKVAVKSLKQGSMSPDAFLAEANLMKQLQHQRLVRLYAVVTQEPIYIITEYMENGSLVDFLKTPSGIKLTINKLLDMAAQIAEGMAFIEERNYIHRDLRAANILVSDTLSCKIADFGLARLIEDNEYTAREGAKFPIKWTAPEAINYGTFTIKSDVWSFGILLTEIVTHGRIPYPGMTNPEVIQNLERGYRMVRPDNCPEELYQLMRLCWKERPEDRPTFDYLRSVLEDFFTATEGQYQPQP
Chain of Mast/stem cell growth factor receptor Kit (Homo sapiens), P10721 [D816V] (P10721 whole entry D816V): as the sequence (P10721 whole entry) above, with D816V counted along it

SMILES | inhibition [1] [%] | inhibition [2] [%] | inhibition [3] [%] | inhibition [4] [%] | inhibition [5] [%] | inhibition [6] [%] | inhibition [7] [%] | inhibition [8] [%] | inhibition [9] [%] | inhibition [10] [%] | inhibition [11] [%] | inhibition [12] [%] | inhibition [13] [%] | inhibition [14] [%] | inhibition [15] [%] | inhibition [16] [%] | inhibition [17] [%] | inhibition [18] [%] | inhibition [19] [%] | inhibition [20] [%]
CCCN1CCC(c2ccc(Nc3nc(Nc4cc(F)ccc4C(N)=O)c4cc[nH]c4n3)c(OC)c2)CC1 | 7.34 | 2.55 | 20.8 | 0.71 | 2.85 | -0.92 | 0.07 | 6.99 | 18.6 | 7.64 | 23.6 | 7.89 | 4.96 | 4.05 | 8.96 | -2.53 | 1.43 | 2.44 | 9.44 | 94.6
CCn1c(-c2nonc2N)nc2ccccc21 | 0.89 | 5.98 | -0.06 | 1.96 | 1.39 | -0.66 | 1.16 | 3.69 | 4.29 | 3.84 | 4.28 | 1.78 | -1.08 | 2.82 | 0.55 | 1.72 | 1.6 | 0.68 | 3.03 | 5.66
COc1cc(Nc2nccc(Nc3ccc4c(C)n[nH]c4c3)n2)cc(OC)c1OC | 7.07 | 17.8 | 66.5 | 35.6 | 72.5 | 1.48 | 27.8 | 74.9 | 72.5 | 77.3 | 95.8 | 10.8 | 58.7 | 4.19 | 43.3 | 13.1 | 57.9 | 34.4 | 82.4 | 2.14
CC1=C(C(=O)Nc2cc(Cl)c3[nH]ncc3c2)C(c2ccc(C(F)(F)F)cc2)CC(=O)N1 (stereo not given) | 2.35 | 9.58 | 51.5 | 2.99 | 29.2 | 2.49 | 42.3 | 4.67 | 6.91 | 4.2 | 0.36 | 4.84 | 6.4 | 2.93 | 4.07 | -1.27 | -0.62 | 4.9 | 27.1 | 2.35
CCN1CCC(CC(=O)Nc2n[nH]c3nnc(-c4cccc(F)c4F)cc23)CC1 | 1.3 | 3.38 | 4.71 | 0.88 | 0.1 | -2.12 | 1.45 | 0.77 | 4.46 | 0.04 | 0.38 | 0.53 | 0.47 | 0.27 | 1.83 | 1.48 | -0.83 | 2.01 | 6.17 | 2.06
Fc1ccc(-c2cc(-c3c[nH]nc3-c3ccccn3)ccn2)cc1 | 0.13 | 4.79 | 14.2 | 1 | 0.86 | -0.89 | -3.5 | 7.31 | 22.2 | 5.29 | 6.81 | 1.94 | 4.27 | 4.29 | 8.03 | -3.44 | 1.08 | 1.94 | 2.35 | 4.6
NC(=O)c1sc(-n2cnc3ccc(C(F)(F)F)cc32)cc1OCc1ccccc1Br | -0.19 | 3.49 | 10.6 | 1.84 | 3.26 | -1.41 | 0.92 | 6.34 | 7.31 | 5.23 | 5.18 | 5.27 | 5.73 | 2.58 | 3.8 | -0.43 | -0.61 | -0.17 | 1.85 | 3.16
